p53null 39C kill: qHTS Screen for Compounds that Selectively Target Cancer Cells with p53 Mutations: Cytotoxicity of p53 Null Cells at the Nonpermissive Temperature | H1299 p53-null (neo) cells, 39C, ATPlite viability, 24 h | Potency, µM (doses to about 46.1 µM), for the others: at the top dose activity, negative = cell killing, actives largely listed as cytotoxic | 0.97% of 55,000 active;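 also: 0% = DMSO only and -100% = full killing by 100 µM tamoxifen; nearly all actives have a fitted effect of over 50% in size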
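H1299 lung cancer cells, p53-null (H1299-neo) or expressing p53 A138V (H1299-p53A138V), were plated overnight at 37C, then exposed to compounds at up to 46 uM for 24 hr at 39C. Viability was read by ATP-based luminescence.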
PMP22 txn: Cell-based coincidence reporter assay to measure PMP22 gene transcription in S16 Pmp22-F2sN cells - Primary screen | S16 Pmp22-F2sN Schwann cells, FLuc/NLuc coincidence luminescence, 24 h | Potency, µM (titrated, usually from 57.5 µM), without a hit: at the top dose activity change, negative = inhibition, most hits filed as inhibitors | 2% of 43,000 active; active = clear falling dose curves in both reporters; inconclusive = both reporters move, but less clearly or upward; inactive = either reporter flat; the % is the NLuc reporter signal
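Transcriptional readout in edited S16(c9) cells: two luciferases reported from the Pmp22 locus, measured in turn after 24 h compound incubation.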
SKOV3 invasion: Primary qHTS assay for Inhibitors of ovarian cancer metastasis using an organotypic tumor microenvironment (TME) model | Potency, µM (highest dose often 45.8 µM), inactives show at the top dose activity change, negative = inhibition, usual class: inhibitors | 0.1% of 46,000 active | SKOV3ip1-GFP adhesion/invasion on 3D omental model, fluorescence;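 also: plate controls were DMSO wells for no effect and tomatine positive control wells for full effect; nearly all actives have a fitted effect of over 65% in size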
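Primary human omental fibroblast/mesothelial 3D culture pre-formed 48 h. SKOV3ip1-GFP cells added with compounds (0.36-46 umol/L), incubated 2 h RT/16 h 37 C, fixed; GFP cells quantified at 488/509 nm.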
p53null 32C tox: qHTS Screen for Compounds that Selectively Target Cancer Cells with p53 Mutations: Cytotoxicity of p53 Null Cells at the Permissive Temperature; H1299-neo p53 null cells, ATP luminescence, 24 h, 32C; Potency, µM (highest dose often 46.1 µM), inactives show top-dose activity change, negative = cytotoxicity, hits mostly cytotoxic; 0.62% of 55,000 active; AID 903, 2007;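 also: 0% = DMSO only and -100% = full killing by 100 µM tamoxifen; nearly all actives have a fitted effect of over 55% in size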
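Cytotoxicity: H1299-neo (no p53), 32C, 24 h treatment. Concentrations up to 46 uM. Readout cellular ATP, luminescence. Normalization to DMSO basal and tamoxifen 100 uM maximal kill.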
pS6 MEF inh: Acumen qHTS Assay for Inhibitors of the mTORC1 Signaling Pathway in MEF (Tsc2-/-, p53-/-) Cells: Sytravon; Tsc2-/- p53-/- MEF, phospho-rpS6 immunofluorescence/PI, 24 h; Potency, µM (top dose mostly 38.3 µM), inactives show top-dose activity change, negative = inhibition, hits mostly inhibitors; 0.78% of 44,000 active; AID 493208, 2011;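 also: plate controls were DMSO for no effect and rapamycin for full effect; nearly all actives have a fitted effect of over 50% in size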
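Plate MEFs (Tsc2-/-, p53-/-, empty vector) in DMEM/10% FBS; after 24 h add compound, incubate 24 h at 37 degree Celsius; fix in PFA/TX-100, block, stain phospho-rpS6 and 10 uM PI; scan at 488 nm; report % positive cells.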
S16 F2sN tox: Cell viability qHTS assay in S16 Pmp22-F2sN cells | S16 Pmp22-F2sN Schwann cells viability, CellTiter-Glo, 24 h | 0.48% of 43,000 active | Potency, µM (series often up to 57.5 µM), inactives show top-dose activity change, negative = cytotoxicity, most hits filed as cytotoxic; also: nearly all actives have a fitted effect of over 65% in size
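Viability was measured by CellTiter-Glo luminescence (15 min, room temperature). This followed 24 h at 37 °C of compound exposure (23 nL pin transfer) in S16 Pmp22-F2sN Schwann cells, 500-1,000 per well.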
The depositor's hits bear a star; i = inactive; ? = inconclusive; . = no result given; [ ] = remark or other dose. Only some compounds are listed: those with a hit (about 3.1% of all), similar ones and a draw of the others. Unless noted, calls follow the shape of the dose curve; as a rule, active = well fitted curve in the direction sought with a large enough effect; inconclusive = small, poorly fitted or top-dose-only effect, or another doubt; inactive = no such curve, though single readings can be large; an effect the other way counts as inactive or inconclusive. Unless noted, % is scaled to controls: 0 for no effect and ±100 for the full control effect; potency is read from the fitted curve at half-maximal effect.

SMILES | p53null 39C kill | PMP22 txn | SKOV3 invasion | p53null 32C tox | pS6 MEF inh | S16 F2sN tox
O=C1NC(=O)C(=Cc2ccc3nccnc3c2)S1 | . | . | -12.8%[23.2 µM] | . | . | .
CC1CCCN(c2ncnc3c2cnn3-c2ccc(F)cc2)C1 (stereo unspecified) | ? | 3.0% | -1.5% | 2.82µM* | 10.6% | 10.9%
Cc1cc(Nc2nc(N[C@@H](C)c3ncc(F)cn3)ncc2Cl)n[nH]1 | . | . | 8.6% | . | . | .
COc1cc2nc(Nc3cccc(C)c3)nc(N)c2cc1OC | ? | ? | ? | ? | ? | -26.9%
CC1=C(C(=O)Nc2cc3cn[nH]c3cc2F)C(c2ccc(C(F)(F)F)cc2)CC(=O)N1 (stereo unspecified) | . | . | 5.3% | . | . | .
CNc1oc(-c2ccc(COc3ccc(C)cc3)o2)nc1C#N | ? | -50.3% | 7.3% | 6.0% | -1.0% | -3.5%
O=S(=O)(Nc1cccc(-c2ccc(N3CCCCC3)nn2)c1)c1cccs1 | 10µM* | . | 11.7% | 15.8µM* | 0.8% | .
CCOc1ccccc1NC(=O)c1c(NC(=O)COc2ccc(Cl)cc2)sc2c1CCCCC2 | 12.9% | -1.8% | 2.5% | 14.3% | 9.7% | 3.0%
CC1=C(C(=O)Nc2ccc(C)cc2C)C(c2cc(Br)ccc2F)n2ncc(C(=O)Nc3ccc(C)cc3)c2N1 (stereo unspecified) | ? | ? | i | -15.3% | 2.93µM* | ?
Cc1ccc(NC(=O)CSc2ncc3c(n2)-c2ccc(Cl)cc2N(C)S3(=O)=O)cc1F | -3.0% | ? | 5.9% | 1.0% | -7.6% | 9.5%
O=C(NCc1ccccc1)c1cc2sccc2n1Cc1ccc(Cl)cc1 | 14.8% | -21.7% | i | -9.2% | -9.7% | 15.4%
Cc1ccc(O)c(NC(=O)c2noc3c2CCCC3)c1 | 10µM* | . | i | ? | -1.4% | .
COc1cc(Cl)c(NS(=O)(=O)c2ccc(-c3cnc(C4CC4)o3)cc2)c(OC)c1 | ? | 2.99µM* | 5.7% | -4.6% | -29.3% | 1.26µM*
COc1ccc(-n2c(SCc3nc(-c4ccc(C)cc4)no3)nnc2-c2ccncc2)cc1 | 4.1% | ? | i | -1.2% | -2.0% | -9.6%
CCC1=Nc2cc(C(=O)NC3CCC(C)CC3)ccc2Sc2ccc(C)cc21 (stereo unspecified) | 20.1% | 5.66µM* | 2.6% | 21.8% | ? | -2.8%
Cc1ccc(CS(=O)(=O)c2ncc(Cl)c(C(=O)Nc3nnc(C(C)C)s3)n2)cc1 | ? | 8.91µM* | ? | 1.5% | 14.7µM* | ?
O=C(Nc1c(Cl)cccc1Cl)c1cc(-c2cccc(O)c2)on1 | 12.6µM* | . | i | 62.4% | -1.6% | .
COc1ccc(Cn2ccc3ccc(C(=O)NO)cc32)cc1 | . | . | -7.4% | . | . | .
